Data reported in PubChem BioAssay (EPA / NIEHS).
Several values for one entry are separate records, joined by “and”; a condition that tells them apart may be missing. Equal values may be shown once. The source holds several records for some structures; these can differ, active in one and inactive in another. Activity calls are given as the source filed them. How the source made its calls: active means hit-call score of the fitted dose curve at least 0.9, where 1 is the maximum; inactive means score below 0.9.

read-out: Interleukin-8 (IL8), CXCL8 (gene 3576); assay: BSK_SAg_IL8: BioMAP Diversity Plus: SAg Assay for Interleukin-8 (IL8) Biomarker Activity (AID 2283094); conditions: primary human HUVEC with PBMC; actives raise or lower the signal
Procedure, shortened: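 Human umbilical vein endothelial cells co-cultured with peripheral blood mononuclear cells; IL-8 measured by ELISA 24 h after chemical dosing. Bidirectional concentration-response fitting used DMSO as negative control and activity baseline.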

Structure (SMILES) | AC50 | outcome
CCOC(=O)C(O)(c1ccc(Cl)cc1)c1ccc(Cl)cc1 | 32.9 µM (active) | –
O=C(NC(=O)c1cc(F)c(F)cc1Cl)Nc1cc(F)ccc1N1CCC(C(=O)O)CC1 | – | inactive
CCC(=O)O[C@H]1CC[C@H]2[C@@H]3CCC4=CC(=O)CC[C@]4(C)[C@H]3CC[C@]12C | 29.8 µM (active) | –
Cc1cc(O)ccc1Cl | – | inactive
CCOCCOC(C)=O | – | inactive
N#Cc1ccc(N(CC(N)=O)CC(F)(F)F)cc1C(F)(F)F | – | inactive
O=NN(c1ccccc1)c1ccccc1 | – | inactive
O=C(O)C(F)(F)C(F)(F)C(F)(F)C(F)(F)C(F)(F)C(F)(F)C(F)(F)C(F)(F)F | 44.1 µM (active) and 55.1 µM (active) | inactive
C=CC(=O)NCNC(=O)C=C | – | inactive
Clc1ccc(Cl)cc1 | – | inactive
Cc1ccccc1[N+](=O)[O-] | – | inactive
CC(C)(c1ccccc1)c1ccc(O)cc1 | 30.9 µM (active) | –
CCCCCCCCOC(=O)c1ccccc1C(=O)OCCCCCCCC | – | inactive
Oc1c(Cl)c(Cl)c(Cl)c(Cl)c1Cl | – | inactive
CCSC(=O)N(CC)C1CCCCC1 | – | inactive
O=C(O)C(F)(F)C(F)(F)C(F)(F)C(F)(F)C(F)(F)C(F)(F)C(F)(F)C(F)(F)C(F)(F)F | 36.3 µM (active) and 49.4 µM (active) and 41.4 µM (active) | –

Structure (SMILES) | AC50 | outcome
C1CC2OC2CC1C1CO1 (stereo not drawn) | – | inactive
c1cc2ccc3cccc4ccc(c1)c2c34 | – | inactive
C[C@]12CCC(=O)C=C1CC[C@@H]1[C@@H]2CC[C@@]2(C)[C@H]1CC[C@]2(C)O | – | inactive
Oc1ccc(Cl)cc1Cl | – | inactive
CN(C)c1nc(=O)n(C2CCCCC2)c(=O)n1C | – | inactive
O=C(NC(=O)c1c(F)cccc1F)Nc1cc(Cl)c(OC(F)(F)C(F)F)c(Cl)c1 | – | inactive
CCCCCCOC(=O)c1ccccc1C(=O)OCCCCCC | 29 µM (active) | –
O=S(=O)(O)C(F)(F)C(F)(F)C(F)(F)C(F)(F)F | – | inactive
Cc1ccc(O)c(C)c1 | – | inactive
CCCCCCCCCC[N+](C)(C)CCCCCCCCCC | 7.36 µM (active) | –
CC1=C2C[C@H]3[C@@H](CC=C4C[C@@H](O)CC[C@@]43C)[C@@H]2CC[C@]12O[C@@H]1C[C@H](C)CN[C@H]1[C@H]2C | – | inactive
c1ccc(-c2ccccc2)cc1 | – | inactive
O=C(N[C@H]1CN2CCC1CC2)c1cc2ccoc2cn1 | – | inactive
CN(C)CCO | – | inactive
ClC1=C(Cl)[C@]2(Cl)[C@@H]3[C@H]4C[C@H]([C@@H]5O[C@H]45)[C@@H]3[C@@]1(Cl)C2(Cl)Cl | – | inactive
COc1ccc(O)c(C(C)(C)C)c1 | – | inactive
